About 2,000 (36%) of roughly 5,500 compounds were called active. Not shown: some 18% with an inconclusive outcome. The list shows a part of the results. Unmarked numbers belong to inactive results. No stated cut-off is given here; in the data, active means normalized growth mostly below about 0.91 (no sharp cut-off); inconclusive means no clear call, values can overlap the other calls; inactive means mostly above about 0.92.

This test is described as follows: chemical genetic growth profiling, strain panel (AID 1159580).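 Further: tested at 20 µM; growth read once vehicle control cultures reached saturation at 30 °C; 1 = growth at the plate median or of vehicle wells; lower values mean less growth of the strain.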 Conditions: growth OD.
[1] abbreviates: S. cerevisiae deletion strains, locus YHR030C, strain SLT2, hits give low values.

In the case of `CCCCCCCCCCc1ccc(-c2ccccc2)cc1`, the normalized growth runs as follows: (S. cerevisiae deletion strains, locus YAL013W, strain DEP1, hits give low values) 0.982; (S. cerevisiae deletion strains, locus YBR229C, strain ROT2, hits give low values) 1.01; (S. cerevisiae deletion strains, locus YDL101C, strain DUN1, hits give low values) 0.99; (S. cerevisiae deletion strains, locus YDR150W, strain NUM1, hits give low values) 0.976; (S. cerevisiae deletion strains, locus YEL061C, strain CIN8, hits give low values) 0.988; (S. cerevisiae deletion strains, locus YGR078C, strain PAC10, hits give low values) 0.988. The normalized growth is 0.769 under setting [1]; 1.09 (S. cerevisiae deletion strains, locus YHR087W, strain rtc3, hits give low values); 1.01 (S. cerevisiae deletion strains, locus YJL187C, strain SWE1, hits give low values); 0.992 (S. cerevisiae deletion strains, locus YJR043C, strain POL32, hits give low values); 0.989 (S. cerevisiae deletion strains, locus YJR075W, strain HOC1, hits give low values); 0.992 (S. cerevisiae deletion strains, locus YLR039C, strain RIC1, hits give low values). Further, the normalized growth is, setting by setting: (S. cerevisiae deletion strains, locus YLR058C, strain SHM2 (second series), hits give low values) 1.01; (S. cerevisiae deletion strains, locus YLR085C, strain ARP6, hits give low values) 0.845; (S. cerevisiae deletion strains, locus YLR262C, strain YPT6, hits give low values) 0.941; (S. cerevisiae deletion strains, locus YML094W, strain GIM5, hits give low values) 0.97; (S. cerevisiae deletion strains, locus YMR219W, strain ESC1, hits give low values) 0.998; (S. cerevisiae deletion strains, locus YMR263W, strain SAP30, hits give low values) 0.999. Also, the normalized growth is 0.669 (S. cerevisiae deletion strains, locus YMR307W, strain GAS1, hits give low values); 1 (S. cerevisiae deletion strains, locus YNL153C, strain GIM3, hits give low values); 0.926 (S. cerevisiae deletion strains, locus YNL298W, strain CLA4 (second series), hits give low values); 0.974 (S. cerevisiae deletion strains, locus YNL322C, strain KRE1, hits give low values); 0.958 (S. cerevisiae deletion strains, locus YNR030W, strain Alg12, hits give low values); 1.06 (S. cerevisiae deletion strains, locus YPL055C, strain LGE1, hits give low values). Also, the normalized growth is, setting by setting: (S. cerevisiae deletion strains, locus YPL241C, strain CIN2, hits give low values) 0.982; (S. cerevisiae deletion strains, locus YPR135W, strain CTF4, hits give low values) 0.897; (S. cerevisiae strains, strain wild type, hits give low values) 0.902 (active).

For the compound `OC[C@H]1O[C@H](OCCCc2ccc(O)cc2)[C@H](O)[C@@H](O)[C@@H]1O`, the normalized growth is 0.97 under setting [1]; 0.993 (S. cerevisiae deletion strains, locus YHR079C, strain IRE1, hits give low values); 1 (S. cerevisiae deletion strains, locus YJL095W, strain BCK1, hits give low values); 0.93 (S. cerevisiae deletion strains, locus YJR066W, strain TOR1, hits give low values); 0.979 (S. cerevisiae deletion strains, locus YLR113W, strain HOG1, hits give low values); 0.933 (S. cerevisiae deletion strains, locus YNL183C, strain NPR1, hits give low values). Besides, the normalized growth is 0.975 (S. cerevisiae deletion strains, locus YOR231W, strain MKK1, hits give low values) and 0.968 (S. cerevisiae deletion strains, locus YPL256C, strain CLN2, hits give low values).

The values above are taken from PubChem BioAssay AID1159580 (chemical genetic matrix, 2015).
